PubChem BioAssay AID602295 (Broad Institute, 2012)
The source made the active and inactive calls.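 The calls were made as follows: active = every separate test run called active, meaning the signal drops and a potency is fitted within twice the top valid dose; inconclusive = runs disagree, poor fit, or flat partial inhibition; inactive = all runs inactive, flat, opposite direction or too weak.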

Target: Mitogen-activated protein kinase 3 (Homo sapiens) (UniProt P27361)
Test: inhibition of MAPK3 kinase activity – biochemical, ADP-Glo luminescence, cherry pick, set 2, selectivity assay for Dyrk1A inhibitor NFAT project, dose response (AID 602295)

Mitogen-activated protein kinase 3 (Homo sapiens), sequence (P27361 whole entry, looked up): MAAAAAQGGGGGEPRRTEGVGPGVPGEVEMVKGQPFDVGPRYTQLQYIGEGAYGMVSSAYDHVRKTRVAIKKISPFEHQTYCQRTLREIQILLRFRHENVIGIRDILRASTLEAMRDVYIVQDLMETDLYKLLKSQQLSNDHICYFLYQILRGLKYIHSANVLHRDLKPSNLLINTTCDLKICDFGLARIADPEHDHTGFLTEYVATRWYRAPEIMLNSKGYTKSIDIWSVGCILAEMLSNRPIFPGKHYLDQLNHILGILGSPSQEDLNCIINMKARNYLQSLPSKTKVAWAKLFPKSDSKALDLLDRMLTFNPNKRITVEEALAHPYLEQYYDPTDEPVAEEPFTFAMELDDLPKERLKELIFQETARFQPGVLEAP

SMILES	outcome
CCN1CCN(Cc2ccc(NC(=O)c3ccc(C)c(/C=C/c4cnc(Nc5cc(N6CCNCC6)nc(C)n5)cn4)c3)cc2C(F)(F)F)CC1	inactive
FC(F)(F)c1cccc(Nc2nccc(-c3ccc4c(c3)OCO4)n2)c1	inactive
N#CCSc1nc(Nc2ccc3c(c2)OCO3)c2ccccc2n1	inactive
c1csc(CCNc2ncnc3ccc(-c4ccc5c(c4)OCO5)cc23)c1	inactive
O=C(CSc1nnnn1-c1ccc(O)cc1)Nc1ccc(N2CCOCC2)c(Cl)c1	inactive
Cc1occc1CNc1ncnc2ccc(-c3ccc4c(c3)OCO4)cc12	inactive
Cc1nc(NC(=O)c2ccccc2)sc1-c1csc(NCc2ccco2)n1	inactive
N#Cc1c(C(F)(F)F)cc(-c2cccc(Cl)c2)[nH]c1=O	inactive
c1cncc(CNc2nccc(-c3ccc4c(c3)OCO4)n2)c1	inactive
COc1cccc(Nc2nc(-c3ccc(O)cc3)cs2)c1	inactive
c1cncc(CNc2ccnc(-c3ccc4cn[nH]c4c3)n2)c1	inactive
Clc1ccc(CNc2ccnc(-c3ccc4[nH]ncc4c3)n2)cc1Cl	inactive
O=[N+]([O-])c1cc(Nc2nccc(-c3ccc4c(c3)OCO4)n2)cc(C(F)(F)F)c1	inactive
O=C(Nc1nc(-c2ccc3c(c2)OCCO3)cs1)c1ccco1	inactive
COc1ccc(-c2cc(NCCc3ccncc3)n3ncnc3n2)cc1	inactive
Cc1ccsc1CN(C)c1ncnc2ccc(-c3ccc(CO)o3)cc12	inactive
c1nc(NCC2CCCOC2)c2cc(-c3ccc4c(c3)OCO4)ccc2n1 (stereo not drawn)	inactive

SMILES	outcome
c1cncc(CNc2nccc(-c3ccc4cn[nH]c4c3)n2)c1	inactive
CC(=O)Nc1ccc(SCc2ncc(-c3ccccc3)o2)cc1	inactive
Cc1ccsc1CNc1ncnc2ccc(-c3ccc4c(c3)OCO4)cc12	inactive
Clc1cc(Cl)cc(CNc2cc(-c3ccc4c(c3)OCO4)ncn2)c1	inactive
COc1cccc(NC(=O)Nc2ccc3c(c2)N(C)C(=O)CS3)c1	inactive
COCCNC(=O)c1ccc2c(c1)nc(C)n2-c1cccc(F)c1	inactive
Cc1nc(CN(C)c2ncnc3ccc(-c4ccc5c(c4)OCO5)cc23)cs1	inactive
O=c1cc(-c2ccccc2Cl)oc2c(NS(=O)(=O)c3ccccc3C(F)(F)F)ccc(O)c12	inactive
Fc1c(-c2ccc3ncnc(NCc4cccs4)c3c2)ccc2c1OCO2	inactive
c1cc(-c2ccc3c(c2)OCO3)nc(Nc2ccc3c(c2)OCO3)n1	inactive
Cc1nc(N)sc1-c1csc(Nc2ccccc2)n1	inactive
Cc1ccc(CN(C)c2ncnc3ccc(-c4ccc5c(c4)OCO5)cc23)o1	inactive
COc1cc(C(=O)Nc2cccc(-c3nncn3C)c2)cc(OC)c1OC	inactive
c1cncc(CNc2ccnc(-c3ccc4[nH]ncc4c3)n2)c1	inactive
c1nc(NCC2CCCO2)c2cc(-c3ccc4c(c3)OCO4)ccc2n1 (stereo not drawn)	inactive
Brc1ccc(CNc2nccc(-c3ccc4c(c3)OCO4)n2)cc1Br	inactive
